SMN2 splice up: qHTS Assay for Enhancers of SMN2 Splice Variant Expression. HEK293 SMN2-luciferase splicing reporter, luminescence, 30-36 h. Potency, µM (titrated, usually from 46.1 µM), for inactives: at the top dose activity change, positive = activation, most hits filed as activators. 210,000 tested, 2.8% active. AID 1458, 2008; also: % of control where 0% means no effect; nearly all actives have a fitted effect of over 55% in size
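qHTS luciferase splicing reporter: luminescence rises when SMN2 exon 7 is included in transfected HEK293 cells. Compound exposure lasted 30-36 h at 37C, with 4.5 mM final sodium butyrate as control, followed by a ONE-Glo read.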
ELG1 repair inh: qHTS screen for small molecules that inhibit ELG1-dependent DNA repair in human embryonic kidney (HEK293T) cells expressing luciferase-tagged ELG1; HEK293T ELG1-luciferase reporter, luminescence, 16 h; DNA damage induced by 5-fluorouridine; Potency, µM (series often up to 46.1 µM), inactives show at the top dose activity change, negative = inhibition, most hits filed as inhibitors; 330,000 tested, 2.3% active; AID 504467, 2011; also: % is scaled to controls: 0 for no effect and ±100 for the full control effect; nearly all actives have a fitted effect of over 55% in size
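Step one: seed 2,000 cells per well. Step two: pin-transfer compound or DMSO alongside 5-fluorouridine. Step three: incubate 16 hr, 37 °C, 5% CO2. Step four: add ONE-Glo, wait 30 min, read luminescence.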
FLuc modulator: qHTS profiling assay for firefly luciferase inhibitor/activator using purifed enzyme and Km concentrations of substrates (counterscreen for miR-21 project); Luciferin 4-monooxygenase (Photinus pyralis), P08659; purified FLuc, Km substrates, luminescence inhibition; Potency, µM (doses to about 57.5 µM), inactives show at the highest dose activity change, negative = inhibition, usual class: inhibitors; 360,000 tested, 6.9% active; AID 588342, 2011;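 also: plate controls were vehicle for no effect and reference inhibitor for full effect; nearly all actives have a fitted effect of over 55% in size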
Target sequence (P08659 whole entry, looked up): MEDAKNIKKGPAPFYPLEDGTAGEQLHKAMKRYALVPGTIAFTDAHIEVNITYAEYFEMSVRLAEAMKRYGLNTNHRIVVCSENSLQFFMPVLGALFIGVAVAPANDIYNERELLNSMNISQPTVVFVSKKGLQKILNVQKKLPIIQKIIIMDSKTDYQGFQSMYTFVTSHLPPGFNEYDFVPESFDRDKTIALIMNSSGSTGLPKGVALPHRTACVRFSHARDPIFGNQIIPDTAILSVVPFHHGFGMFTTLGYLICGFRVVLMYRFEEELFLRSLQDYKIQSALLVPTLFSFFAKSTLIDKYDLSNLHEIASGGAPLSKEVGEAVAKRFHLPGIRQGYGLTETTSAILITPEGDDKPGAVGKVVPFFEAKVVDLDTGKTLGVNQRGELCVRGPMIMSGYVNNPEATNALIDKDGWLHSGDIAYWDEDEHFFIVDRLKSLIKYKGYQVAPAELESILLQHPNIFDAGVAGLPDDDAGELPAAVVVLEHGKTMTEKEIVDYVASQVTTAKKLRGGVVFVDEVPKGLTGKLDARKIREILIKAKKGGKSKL
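Purified P. pyralis luciferase, 10 nM final, with Km-level 10 uM D-luciferin and 10 uM ATP in 50 mM Tris acetate pH 7.5, 10 mM Mg acetate, 0.01% Tween-20, 0.05% BSA; 6-point qHTS titration about 60 µM downward; luminescence read.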
NPC1 prom act: qHTS Assay for NPC1 Promoter Activators | Huh7 NPC1 promoter luciferase reporter, 24 h | Potency, µM (series often up to 9.22 µM), without a hit: at the top dose activation, usual class: activators | 320,000 tested, 2.4% active | AID 485313, 2010; also: % of control where 0% means no effect; nearly all actives have a fitted effect of over 60% in size
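Luminescence read-out of NPC1 promoter-driven luciferase in stably transfected Huh7 cells; compounds delivered in DMSO and left 24 h at 37C, 5% CO2, qHTS titration format.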
ELG1 genotox: qHTS screen for small molecules that induce genotoxicity in human embryonic kidney (HEK293T) cells expressing luciferase-tagged ELG1. HEK293T ELG1-luciferase reporter, luminescence, 16 h. Potency, µM (titrated, usually from 46 µM), inactives show at the highest dose activity change, positive = activation, most hits filed as activators. 330,000 tested, 1.3% active. AID 504466, 2011; also: % of control where 0% means no effect; nearly all actives have a fitted effect of over 60% in size
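Luminescence read-out: rising ELG1-luciferase signal, reflecting elevated ELG1 protein under genetic stress, flags genotoxic compounds. Cells were treated for 16 hr at 37 °C before ONE-Glo detection.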
Rab9 promoter act: qHTS Assay for Rab9 Promoter Activators | 320,000 tested, 2.8% active | Huh7 Rab9 promoter-luciferase reporter, luminescence, 24 h | AID 485297, 2010 | Potency, µM (highest dose often 9.22 µM), for inactives: top-dose activation, negative = inhibition, most hits filed as activators; also: % of control where 0% means no effect; nearly all actives have a fitted effect of over 60% in size
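Cell-based reporter: Huh7 stable for Rab9 promoter-driven luciferase, plated in reduced-serum medium with 10% FBS at 1500 cells/well, compound-treated 24 h at 37 °C, luminescence read after 10 min reagent.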
An asterisk follows results filed as active; ? = inconclusive; / = no result given; [ ] = dose if it differs, or a comment. In the library only some 9.3% were active in any assay of this set; here they are far more common. Calls follow the shape of the dose curve; as a rule, active = well fitted curve in the direction sought with a large enough effect; inconclusive = small, poorly fitted or top-dose-only effect, or another doubt; inactive = no such curve, though single readings can be large; an effect the other way counts as inactive or inconclusive. Potency is read from the fitted curve at half-maximal effect.

SMILES	SMN2 splice up	ELG1 repair inh	FLuc modulator	NPC1 prom act	ELG1 genotox	Rab9 promoter act
COc1ccccc1N=CC=C1OC(C)(C)C(C)(C)O1	10%	?	-1%	-8%	2%	-1%
Cc1ccc(SC(CC(=O)c2ccc(F)cc2)C(=O)O)cc1 (stereo not given)	/	-11%	-2%	0%	-20%	-4%
COC(=O)c1c(NC(=O)CCl)sc(C(=O)N2CCOCC2)c1C	/	?	1%	-7%	-16%	-2%
O=C(N/N=C/c1cccnc1)c1ccc([N+](=O)[O-])cc1	-12%	-1%	15µM*	-4%	0%	-2%
Cc1cc(C(=O)COC(=O)c2ccccc2NCCO)c(C)n1CC1CCCO1 (stereo not given)	/	?	1.5µM*	?	?	?
CCOc1ccccc1N1CC(c2nc3ccccc3n2Cc2c(C)cc(C)cc2C)CC1=O (stereo not given)	16%	/	4%	/	/	/
CC(C)(C)c1ccc(C2=NC(=O)C(CC(=O)O)S2)cc1 (stereo not given)	/	?	1.7µM*	12%	0%	17%
Cc1c(Cl)sn(-c2ccc(Cl)cc2)c1=O	-99%	?	8.5µM*	-24%	1%	-39%
CCOc1ccc(N2C(=O)C3C(c4ccc(OC)cc4OC)NC(CCSC)(C(=O)OC)C3C2=O)cc1 (stereo not given)	/	?	0%	-1%	2%	-1%
O=C(O)c1ccc(-n2cccc2/C=C2/NC(=O)N(c3ccccc3)C2=O)cc1	/	-2%	-18%	-6%	-3%	1%
O=c1[nH]c2ccc(Cl)cc2c(O)c1-c1ccccc1	8%	?	9.5µM*	1%	1%	-3%
CCN(CC)CCN(C(=O)c1ccc(C(=O)c2ccccc2)cc1)c1nc2cc3c(cc2s1)OCO3	/	-6%	-3%	-2%	-11%	5%
CSc1ccc(/C=N/NC(=O)c2cccc(O)c2)cc1	?	?	4.3µM*	?	?	3.5µM*
Cc1cccc(C)c1OCC(O)CNS(=O)(=O)c1ccccc1C(=O)N1CCCCC1 (stereo not given)	-49%	16µM*	3%	0%	-7%	-6%
CN(C)c1ccc(NC(=O)c2ccc3nc[nH]c3c2)cc1	/	?	13µM*	?	?	?
O=C(COC(=O)c1cccnc1Cl)NC1CCCc2ccccc21 (stereo not given)	/	17%	/	/	2%	/
CSc1nnc2[nH]c(=O)cc(C)n12	/	/	7%	/	/	/
Cc1cc(-c2csc(NC(=O)c3ccc(S(=O)(=O)N(C)C)cc3)n2)c(C)n1-c1ccccc1	-58%	9.2µM*	?	-21%	-6%	-25%
N/C(=N\OC(=O)c1ccc([N+](=O)[O-])cc1Cl)c1ccccn1	/	?	0.12µM*	?	0.33µM*	0.32µM*
Cc1cc(C)c(C(=O)CSc2nc3ccccc3c(=O)[nH]2)cc1C	-26%	?	-10%	-13%	-2%	-6%
Nc1c(N(CCC2=CCCCC2)C(=O)c2ccc([N+](=O)[O-])o2)c(=O)[nH]c(=O)n1Cc1ccccc1	/	-14%	-2%	6%	-21%	0%
Cc1cccnc1NC(=S)Nc1ncccc1C	/	?	13µM*	1.3µM*	?	0.71µM*
O=C(COCc1cc(-c2cccs2)on1)NC1CCCCC1	/	10%	0%	-4%	2%	0%
O=C(Nc1ccc(Br)cn1)c1cccc(C(=O)Nc2ccc(Br)cn2)c1	/	?	3µM*	2µM*	21µM*	0.56µM*
CC1CCN(Cc2ccc(-c3nnn(CC(=O)Nc4ccccc4Cl)n3)cc2)CC1	-27%	?	-2%	-13%	-8%	-4%
SMILES	SMN2 splice up	ELG1 repair inh	FLuc modulator	NPC1 prom act	ELG1 genotox	Rab9 promoter act
Nc1[nH]n(-c2ccccc2)c(=O)c1N=Nc1ccc2ncsc2c1	/	?	19µM*	20%	0%	22%
CCC(Sc1nnc(C)s1)C(=O)Nc1nccs1 (stereo not given)	-6%	?	0%	-2%	-1%	2%
C=CCn1c(SCC(=O)Nc2cc(OC)c(NC(=O)c3ccco3)cc2OC)nnc1-c1ccncc1	-15%	23µM*	6%	-2%	-4%	4%
O=C1C(C=NCc2cccnc2)=C(O)c2ccccc21	/	?	1.9µM*	14%	2.1µM*	?
COc1ccccc1N1CCN(C(=O)CSc2nc3ccccc3nc2N2CCCCC2)CC1	/	16µM*	0%	-1%	-8%	2%
CCC(C)(C)NC(=S)Nc1ccc(-c2nc3ccc(C)cc3s2)cc1	28%[1.84 µM]	?	2.7µM*	4.5µM*	9.2µM*	2.8µM*
Cc1ccc2c(c1)-c1ccccc1S(=O)(=O)N2	32%	0%	2%	-6%	-3%	-2%
O=C1c2ccccc2NC(c2ccccc2Cl)N1N=C1CCCCCC1 (stereo not given)	-7%[1.84 µM]	?	12µM*	-2%	?	-1%
CCOC(=O)Nc1ccc2c(c1)nc1n2CCN(CCOC)C1	/	?	?	10%	10%	19%
Cn1c2ccccc2c(=O)c2cc(C#CC3=CCCCC3)ccc21	/	?	6.7µM*	?	?	?
Cc1ccc(C(=O)N(CCN2CCCCC2)CC2CCCN(C3CCCC3)C2)s1 (stereo not given)	/	?	?	22%	16%	?
CCCc1nc2ccccc2c(=O)n1/N=C/c1ccc(O)cc1O	-22%	?	0%	-16%	-10%	1%
CCNC(=O)N1CCCC(C(=O)c2ccc3cc(OC)ccc3c2)C1 (stereo not given)	/	-1%	?	7%	0%	-1%
COc1cn(-c2ccccc2)nc1C(=O)Nc1ccc(C)cc1	/	?	8.5µM*	?	-7%	?
Cc1ccc(C)c(C(=O)CSc2nnnn2C(C)C)c1	?	?	?	14%	?	29%
COc1ccc2nc(N3CCC(O)CC3)c(C#N)cc2c1	-9%	0%	15µM*	19%	6%	5%

Bioassay records (PubChem BioAssay)
